Measurements published in PubChem BioAssay (EPA / NIEHS).
Where “and” joins values, the source holds several entries; their conditions need not be identical. Identical values can stand only once. Where a structure was tested more than once in an assay, its records may differ in their call. Calls of active or inactive are those of the source. How the source made its calls: active means hit-call score of the fitted dose curve at least 0.9, where 1 is the maximum; inactive means score below 0.9.

Read-out: Transforming growth factor beta 1 (TGFb1), TGFB1 (gene 7040)
Assay: BSK_BE3C_TGFb1: BioMAP Diversity Plus: BE3C Assay for Transforming growth factor beta 1 (TGFb1) Biomarker Activity (AID 2283036;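 on outcome: TGF-b1 protein level measured by ELISA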)
Conditions: primary human bronchial epithelial cells; actives raise or lower the signal
In short: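 TGF-b1 measured via ELISA, 24 h after chemical dosing of human bronchial epithelial cells (BE3C). Overt cytotoxicity assessed in parallel by SRB (0.1%, TCA-fixed, 560 nm); analysis bidirectional relative to DMSO.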

outcome, inactive:
CCC(C)c1ccccc1O (stereo not given), CCCCCCCCCCCCCCC, O=C1NS(=O)(=O)c2ccccc21, C[C@]12CC[C@@H]3c4ccc(O)cc4CC[C@H]3[C@@H]1C[C@@H](O)[C@@H]2O, CCOC(=O)CN[C@@H](C(=O)N1CC[C@H]1C(=O)NCc1ccc(/C(N)=N/O)cc1)C1CCCCC1, CCCCC(CC)C(=O)OCCOCCOCCOCCOC(=O)C(CC)CCCC (stereo not given), Clc1ccc(Nc2nnc(Cc3ccncc3)c3ccccc23)cc1, Cc1cccc2c1ccc1ccccc12, CC(C)(C)c1ccc(O)c(O)c1, CN(C)c1ccc(C(=C2C=CC(=[N+](C)C)C=C2)c2ccccc2)cc1, O=C(NO)c1ccccc1, CC[N+](CC)(CC)Cc1ccccc1, O=C(c1ccccc1)c1ccccc1, O=C(NCc1ncc(C(F)(F)F)cc1Cl)c1c(Cl)cccc1Cl, N=C(N)c1ccc(OCCCCCOc2ccc(C(=N)N)cc2)cc1, C=CC(C)(CCC=C(C)C)OC(C)=O (stereo not given), CCCCCCCCCCCCCCCCCC[N+](C)(C)Cc1ccccc1, CCCCC=O, COCN(COC)c1nc(N(COC)COC)nc(N(COC)COC)n1, O=C1c2ccc(O)c(O)c2C(=O)c2c(O)ccc(O)c21, OCCN1CN(CCO)CN(CCO)C1, CN(Cc1cnc2nc(N)nc(N)c2n1)c1ccc(C(=O)N[C@@H](CCC(=O)O)C(=O)O)cc1, CS(=O)(=O)c1ccc([C@@H](CC2CCCC2)C(=O)Nc2cnccn2)cc1Cl, CC1=NN(c2ccccc2)C(=O)C1

AC50, active:
O=C1OC2(c3ccccc31)c1cc(I)c(O)c(I)c1Oc1c2cc(I)c(O)c1I 3.9 µM, Cc1[nH]nc2c1N=C(c1ccccc1Cl)c1cc([N+](=O)[O-])ccc1N2 21.6 µM, CCCCc1oc2ccccc2c1C(=O)c1cc(I)c(OCCN(CC)CC)c(I)c1 12.2 µM

Read-out: Plasminogen activator inhibitor-1 (PAI1), SERPINE1 (gene 5054)
Assay: BSK_BE3C_PAI1: BioMAP Diversity Plus: BE3C Assay for Plasminogen activator inhibitor-1 (PAI1) Biomarker Activity (AID 2283037)
Conditions: primary human bronchial epithelial cells; actives raise or lower the signal
In short: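 In this multiplexed primary-cell system, bronchial epithelial cells receive test chemical and are sampled at 24 h. PAI-1 is read by ELISA, with DMSO serving as negative control for bidirectional fitting.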

outcome, inactive:
O=P(O)(O)CCC(F)(F)C(F)(F)C(F)(F)C(F)(F)C(F)(F)C(F)(F)C(F)(F)C(F)(F)F, CCC(C)c1ccccc1O (stereo not given), CCCCCCCCCCCCCCC, O=C1NS(=O)(=O)c2ccccc21, C[C@]12CC[C@@H]3c4ccc(O)cc4CC[C@H]3[C@@H]1C[C@@H](O)[C@@H]2O, CCOC(=O)CN[C@@H](C(=O)N1CC[C@H]1C(=O)NCc1ccc(/C(N)=N/O)cc1)C1CCCCC1, CCCCC(CC)C(=O)OCCOCCOCCOCCOC(=O)C(CC)CCCC (stereo not given), Cc1cccc2c1ccc1ccccc12, CC(C)(C)c1ccc(O)c(O)c1, CN(C)c1ccc(C(=C2C=CC(=[N+](C)C)C=C2)c2ccccc2)cc1, O=P(O)(O)CCC(F)(F)C(F)(F)C(F)(F)C(F)(F)C(F)(F)C(F)(F)F, O=C(NO)c1ccccc1, CC[N+](CC)(CC)Cc1ccccc1, O=C(c1ccccc1)c1ccccc1, OCC(F)(F)C(F)(F)C(F)(F)C(F)(F)C(F)(F)C(F)(F)C(F)(F)C(F)(F)C(F)(F)C(F)(F)C(F)(F)F, O=C(NCc1ncc(C(F)(F)F)cc1Cl)c1c(Cl)cccc1Cl, C=CC(C)(CCC=C(C)C)OC(C)=O (stereo not given), CCCCCCCCCCCCCCCCCC[N+](C)(C)Cc1ccccc1, O=C(O)CCC(F)(F)C(F)(F)C(F)(F)C(F)(F)C(F)(F)C(F)(F)F, Oc1ccc(Cc2ccccc2O)cc1, CCCCC=O, CN(CCO)S(=O)(=O)C(F)(F)C(F)(F)C(F)(F)C(F)(F)C(F)(F)C(F)(F)C(F)(F)C(F)(F)F, COCN(COC)c1nc(N(COC)COC)nc(N(COC)COC)n1, O=C1c2ccc(O)c(O)c2C(=O)c2c(O)ccc(O)c21, OCCN1CN(CCO)CN(CCO)C1, O=C(O)CCC(F)(F)C(F)(F)C(F)(F)C(F)(F)C(F)(F)F, CN(Cc1cnc2nc(N)nc(N)c2n1)c1ccc(C(=O)N[C@@H](CCC(=O)O)C(=O)O)cc1, CC1=NN(c2ccccc2)C(=O)C1

AC50, active:
O=C(O)C(F)(F)OC(F)(F)C(F)(F)OC(F)(F)C(F)(F)OC(F)(F)C(F)(F)C(F)(F)C(F)(F)F 4.78 µM and 4.58 µM, Clc1ccc(Nc2nnc(Cc3ccncc3)c3ccccc23)cc1 3.84 µM, O=S(=O)(O)C(F)(F)C(F)(F)C(F)(F)C(F)(F)C(F)(F)C(F)(F)C(F)(F)C(F)(F)C(F)(F)C(F)(F)F 7.29 µM and 5.4 µM, O=C1OC2(c3ccccc31)c1cc(I)c(O)c(I)c1Oc1c2cc(I)c(O)c1I 4.07 µM, Cc1[nH]nc2c1N=C(c1ccccc1Cl)c1cc([N+](=O)[O-])ccc1N2 1.62 µM, N=C(N)c1ccc(OCCCCCOc2ccc(C(=N)N)cc2)cc1 10.3 µM, CCCCc1oc2ccccc2c1C(=O)c1cc(I)c(OCCN(CC)CC)c(I)c1 18.8 µM, CN(Cc1cnc2nc(N)nc(N)c2n1)c1ccc(C(=O)N[C@@H](CCC(=O)O)C(=O)O)cc1 2.71 µM, O=C(CC(=O)C(F)(F)C(F)(F)C(F)(F)F)c1cccs1 10.9 µM and 10 µM, CS(=O)(=O)c1ccc([C@@H](CC2CCCC2)C(=O)Nc2cnccn2)cc1Cl 29.2 µM
